MARV entry inh = inhibitors of Marburg virus binding or cell entry. Marburg virus pseudotyped entry inhibition, cell reporter. Potency, µM (top dose mostly 37.8 µM), for inactives: top-dose activity change, negative = inhibition, most hits filed as inhibitors. hit rate 1.8% among 300,000. AID 540276; calls by dose curve; tested in HEK293 cells
Sm TGR inh = blocks Schistosoma mansoni thioredoxin glutathione reductase; Q962Y6; Potency, µM (highest dose often 114 µM), without a hit: at the top dose activity change, negative = inhibition, most hits filed as inhibitors; purified TGR, DTNB reduction, TNB absorbance 405 nm; hit rate 3% among 360,000; also: nearly all actives have a fitted effect of over 60% in size
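Kinetic colorimetric format: TGR-catalysed, NADPH-driven DTNB reduction monitored via TNB absorbance. Enzyme dispensed at 20 nM; compound exposure 15 min at room temperature before reaction start.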
FMDV antiviral = foot and mouth disease virus antiviral activity; hit rate 1.2% among 410,000; FMDV antiviral cell-based qHTS; Potency, µM (titrated, usually from 57.9 µM), for inactives: at the highest dose activity change, negative = inhibition, most hits filed as inhibitors; AID 1159524; calls by dose curve; tested in HEK293T cells; also: read-out not given here; nearly all actives have a fitted effect of over 45% in size
RE007 growth inh = less growth of the S. pombe RE007 Vpr strain; S. pombe RE007 Vpr strain, BacTiter-Glo ATP luminescence, 24 h; Potency, µM (top dose mostly 92.2 µM), for inactives: top-dose activity change, negative = less growth, actives largely listed as inhibitors; hit rate 0.21% among 360,000; active = well fitted falling curve with a large enough effect; inconclusive = small, poorly fitted or top-dose-only effect; inactive = no such curve, though single readings can be large or run the other way; also: nearly all actives have a fitted effect of over 50% in size
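Fission yeast RE007 carrying one integrated HIV-1 vpr copy, seeded at OD 0.01 in PMG+AL medium with 23 nL pinned compound. Grown 24 h at 30 degrees; viability read by BacTiter-Glo luminescence after 5 min.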
Lassa entry inh = inhibitors of Lassa virus binding or cell entry; Lassa virus pseudotype entry inhibition, cell reporter; Potency, µM (top dose mostly 37.9 µM), for inactives: at the top dose activity change, negative = inhibition, actives largely listed as inhibitors; hit rate 1.2% among 300,000; AID 540256; calls by dose curve; tested in HEK293 cells; also: nearly all actives have a fitted effect of over 50% in size
HCV inh = HCV inhibition | AID 651820 | Potency, µM (top dose mostly 41.8 µM), inactives show at the highest dose activity change, negative = inhibition, hits mostly inhibitors | Huh7.5.1 HCVcc-Cre infection, luciferase reporter, 44 h | hit rate 3.4% among 340,000
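A cell-based infection assay in which seeded cells (1,000 per well) receive test compound after 4 h, are inoculated with HCVcc-Cre at approximately 0.5 moi, and are incubated 44 h before luminescence detection.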
The depositor's hits bear a star; ? = inconclusive; . = no result shown; [ ] = remark or other dose. An excerpt weighted towards active compounds, which were near 7.2% of everything screened. Unless noted, calls follow the shape of the dose curve; as a rule, active = well fitted curve in the direction sought with a large enough effect; inconclusive = small, poorly fitted or top-dose-only effect, or another doubt; inactive = no such curve, though single readings can be large; an effect the other way counts as inactive or inconclusive. % is scaled to controls: 0 for no effect and ±100 for the full control effect; potency is read from the fitted curve at half-maximal effect.

SMILES	MARV entry inh	Sm TGR inh	FMDV antiviral	RE007 growth inh	Lassa entry inh	HCV inh
Cc1ccc(C2=Nc3ccccc3N=C(C(Cl)Cl)C2)cc1	?	35.5µM*	?	-21.1%	?	?
Cc1c(OC(C)C(=O)N[C@H](C(=O)O)c2ccccc2)ccc2c3c(c(=O)oc12)CCCC3 (some centres not stated)	.	-31.0%	?	10.6%	.	0.1%
COc1cc(OC)c2c(=O)cc(-c3ccccc3)oc2c1	.	4.8%	31.0%	-7.0%	.	?
CCN1CCN(c2ccc(NC(=O)COc3ccc(Cl)cc3C)cc2)CC1	.	.	?	2.2%	.	10µM*
COc1ccccc1CNC(=O)/C=C/c1ccc(Br)o1	18.2%	2.24µM*	1.3%	-18.0%	-7.0%	20.1%
C#CCNC(=O)C1=C[C@H](C2CCCCC2)C[C@H](OCc2ccc(CO)cc2)O1	.	20µM*	22.5%	15.1%	.	-25.5%
O=C(CSc1ncc(-c2ccc(F)cc2)n1Cc1ccco1)Nc1ccc2c(c1)OCO2	?	-9.7%	29.3%	-1.0%	?	?
Cn1c(O)c(C(=Nc2ccccc2)SCc2ccc(Cl)cc2)c(=O)n(C)c1=O	.	20µM*	-23.0%	-9.7%	.	?
CCOc1ccc(Nc2nc(N)nc(CCl)n2)cc1	?	25.1µM*	13.4%	2.3%	?	0.562µM*
C/C(=C\CNc1ncnc2nc[nH]c12)CO	.	.	-4.9%	0.9%	.	-64.8%
COc1ccccc1COCC(O)CN1CCN(S(=O)(=O)c2cccc(F)c2)CC1 (configuration not stated)	.	-20.9%	-12.3%	-7.3%	.	4.6%
CCOC(=O)C(=O)C1=C(N2CCOCC2)/C(=C\c2cccc([N+](=O)[O-])c2)CC1	21.0%	39.8µM*	-14.8%	-12.9%	16.1%	24.5%
COc1ccc2oc(C(=O)OCC(=O)N3C(C)CCCC3C)c(C)c2c1 (configuration not stated)	-16.2%[46.1 µM]	-1.9%	9.5%	-6.3%	4.1%[46.1 µM]	-3.5%
Cn1c(=O)c2c(nc(SCC(=O)c3cccs3)n2Cc2ccc(F)cc2)n(C)c1=O	-3.2%	-27.6%	20.0%	9.7%	?	5.01µM*
C/C(=C\c1ccccc1)C1Nc2cccc3cccc(c23)N1	.	12.6µM*	.	.	.	.
CCc1nc(NCc2ccccn2)c2oc3ccccc3c2n1	?	7.3%	15.8µM*	2.0%	-23.9%	?
O=C(CCCn1c(=O)c2ccccc2n(CC(=O)NCc2ccco2)c1=O)NCc1ccco1	?	25.1µM*	0.0%	10.7%	0.5%	-6.8%
Cc1cc(C)c(OCC(=O)N(Cc2ccc(N(C)C)cc2)Cc2ccco2)c(C)c1	1.1%[46.1 µM]	1.2%	-21.8%	.	-18.1%[46.1 µM]	.
COc1ccccc1C(C)NC(=O)CCC(=O)N1CCN(S(=O)(=O)c2ccc(Cl)cc2)CC1 (configuration not stated)	?	.	35.5µM*	28.3%	?	?
CCOC(=O)c1cc(S(=O)(=O)N(C)Cc2ccccc2)cn1C	?	-4.0%	-3.5%	-3.0%	12.6µM*	-16.4%
CCCCSc1ccc2nc(-c3ccc(C#N)cc3)cn2c1	-25.3%	8.8%	-2.3%	6.9%	?	?
COc1ccc(-n2c(=O)c(CCC(=O)N(C)Cc3ccccc3C)nc3ccccc32)cc1	0.0%	-14.3%	-11.6%	10.8%	.	?
O=C(COc1ccccc1)Nc1ccc(-c2nnc(-c3ccco3)o2)cc1	4.5%	3.5%	7.4%	7.0%	0.6%	-4.0%
Cc1cc(-c2ccc(Br)s2)nc(-n2cccc2)n1	-12.8%[46.1 µM]	7.0%	-3.8%	10.7%	0.3%	11.2µM*
COc1ccccc1C1CCN(C(=O)c2cnn(-c3ccccc3)c2C)CC1	.	-1.7%	39.8µM*	0.5%	.	?
SMILES	MARV entry inh	Sm TGR inh	FMDV antiviral	RE007 growth inh	Lassa entry inh	HCV inh
O=c1c(-c2cccc(F)c2)nc2cncnc2n1C1CC1	.	.	-1.8%	.	.	.
CN(C)C(=O)Oc1ccc(OCc2nc3ccccc3[nH]2)cc1	?	-5.0%	-46.4%	?	9.2µM*	-29.5%
Oc1ccc(-c2csc(NCc3ccco3)n2)cc1	-21.2%	0.0%	77.2%	-8.1%	?	?
O=C(Nc1sc2c(c1C(=O)O)CCCCC2)c1ccccc1	7.08µM*	1.6%	-18.7%	?	?	?
CCOc1ccc(Nc2cc(=O)n(C)c(=O)n2C)cc1	-5.8%	0.9%	0.0%	8.1%	0.9%	6.3%
COC(=O)C1=C2C=C(C)CC(C)N2C(=O)NC1c1ccccc1 (configuration not stated)	30.1%[14.2 µM]	.	.	.	.	.
COC(=O)C1=C(C)N(c2cccc(OC)c2)C(=O)/C1=C\c1ccco1	-26.7%	35.5µM*	-27.0%	-1.1%	-17.3%	?
O=C(/C=C/c1ccccc1)NC(=S)Nc1ccc(N2CCOCC2)cc1	0.5%	-7.4%	.	-3.9%	-25.4%	-22.2%
CCN1C(=NCCCOC(C)C)N[C@H](c2ccccc2)[C@H](C(=O)OC)[C@H]1C	0.1%[14.2 µM]	.	.	.	?	.
N/C(=N\OC(=O)c1cccc2ccccc12)c1ccccn1	?	5.3%	-13.0%	-25.0%	?	?
CC(S(=O)(=O)c1ccccc1)S(=O)(=O)c1ccccc1	.	.	11.2%	-15.2%	.	.
O=C1CCc2cc(S(=O)(=O)NC(C(=O)Nc3cccc(F)c3)c3ccccc3)ccc2N1 (configuration not stated)	?	9.6%	26.1%	.	5.7%[46.1 µM]	.
CCOC(=O)C1(CCOC)CCN(Cc2ccc(COC)o2)CC1	-2.8%[46.1 µM]	?	-10.5%	-1.8%	-7.6%	-5.9%
O=C(Nc1ccc2c(c1)OCO2)C1C=CC(Br)O1 (configuration not stated)	20.3%	.	.	.	.	.
CCOC(=O)C1(CCOc2ccccc2)CCN(Cc2ccc(C)s2)CC1	?	.	?	-9.7%	?	?
CCOC(=O)C1(CCOc2ccccc2)CCN(Cc2cccc3c2OCO3)CC1	?	.	?	-16.7%	?	10µM*
COc1ccc2c(c1)-c1nc(/N=C/c3c(O)ccc4ccccc34)sc1CC2	?	?	1.0%	?	-20.2%	12.6µM*
C/C=C\C=C/C(=O)Nc1cccc(C2=NOC3(C2)C[C@@H](C(N)=O)N(C(=O)CCCCC)C3)c1 (some centres not stated)	.	2.51µM*	-10.8%	-9.6%	.	-26.2%
COc1cc(CN2CCOc3ccc(CN4CCC(O)(c5cccnc5)CC4)cc3C2)cc(OC)c1	.	.	4.7%	.	.	.
Cc1nc(SCC(=O)N2CCN(c3ccccc3)CC2)c2oc3ccccc3c2n1	-27.5%	-0.8%	25.1µM*	-1.2%	?	10µM*

Bioassay records deposited in PubChem BioAssay by National Center for Advancing Translational Sciences (NCATS).
